Only some compounds are listed: those with a hit (about 3.6% of all), similar ones and a draw of the others.
Autofluor counter: counter-screen for toxin protease inhibitors: compound fluorescence. AID 624483. fluorescence intensity (concentration not given with the values). compound autofluorescence counterscreen, microsphere flow cytometry; hits give high values. actives 3.1% (n = 360,000); in the data active = fluorescence intensity above about 16000; inconclusive = no clear call, values can overlap the other calls
MazF activator: activators of E. coli MazEF toxin-antitoxin RNase. P0AE70. FAM/BHQ RNA-DNA oligo cleavage fluorescence, 5 h. activation, % at 20 µM. actives 0.32% (n = 350,000). AID 504720; in the data active = activation above about 50%
BoNT-F LC inh: blocks Botulinum neurotoxin F light chain protease | AID 588497 | inhibition, % at 10 µM | actives 0.22% (n = 360,000) | Multiplex microsphere protease cleavage assay, flow cytometry; in the data active = inhibition above about 35%, passing the limit was not always enough; inconclusive = no clear call, values can overlap the other calls; also: plate controls were buffer without enzyme for full effect and enzyme alone for no effect
BoNT-A LC inh2: blocks Botulinum neurotoxin A light chain protease; multiplex microsphere protease substrate cleavage, flow cytometry; inhibition, % at 10 µM; actives 0.17% (n = 360,000); AID 588499; also: plate controls were buffer without enzyme for full effect and enzyme alone for no effect
Anthrax LF inh2: anthrax lethal factor protease inhibition | multiplex microsphere protease cleavage assay, LF | inhibition, % at 10 µM | actives 0.12% (n = 360,000) | P15917; also: plate controls were buffer without enzyme for full effect and enzyme alone for no effect
Target sequence (P15917 whole entry, looked up): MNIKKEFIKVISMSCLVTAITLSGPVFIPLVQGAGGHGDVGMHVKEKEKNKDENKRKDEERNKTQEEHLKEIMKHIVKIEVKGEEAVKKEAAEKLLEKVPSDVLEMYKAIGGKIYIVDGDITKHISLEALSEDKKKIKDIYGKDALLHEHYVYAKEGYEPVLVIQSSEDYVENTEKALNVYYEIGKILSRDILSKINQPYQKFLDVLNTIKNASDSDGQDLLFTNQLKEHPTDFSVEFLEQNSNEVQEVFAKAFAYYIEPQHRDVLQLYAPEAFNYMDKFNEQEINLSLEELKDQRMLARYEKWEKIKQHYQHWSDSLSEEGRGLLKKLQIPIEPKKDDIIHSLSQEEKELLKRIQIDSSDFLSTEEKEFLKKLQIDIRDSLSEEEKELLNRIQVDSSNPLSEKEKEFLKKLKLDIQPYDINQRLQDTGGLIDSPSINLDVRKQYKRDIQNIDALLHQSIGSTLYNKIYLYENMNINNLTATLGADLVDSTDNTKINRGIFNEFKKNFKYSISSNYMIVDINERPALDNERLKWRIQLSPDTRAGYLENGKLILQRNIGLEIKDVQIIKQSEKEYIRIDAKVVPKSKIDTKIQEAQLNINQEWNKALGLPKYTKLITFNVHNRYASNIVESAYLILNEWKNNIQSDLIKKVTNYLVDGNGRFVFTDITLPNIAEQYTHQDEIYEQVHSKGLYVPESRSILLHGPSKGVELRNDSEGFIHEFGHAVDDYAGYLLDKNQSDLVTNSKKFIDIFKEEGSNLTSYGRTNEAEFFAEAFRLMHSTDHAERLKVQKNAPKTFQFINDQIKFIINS
Starred values were filed as active, the others as inactive; u = inconclusive; x = no result shown. Rule as the data show it, unless noted: active = inhibition above about 30%; inconclusive = no clear call, values can overlap the other calls; inactive = below that.

SMILES | Autofluor counter | MazF activator | BoNT-F LC inh | BoNT-A LC inh2 | Anthrax LF inh2
Cc1ccc(C(C(=O)NC2CCCCC2)N(CCCN2CCOCC2)C(=O)c2snc(C(N)=O)c2N)cc1 (stereo not given) | 3748 | 1.4 | -10.0 | -4.2 | -10.7
Cc1nc2ccc(NS(=O)(=O)c3ccc(Br)cc3)cc2s1 | 3857 | -33.7 | -0.9 | 0.3 | -10.8
COc1ccc(Cl)cc1Cn1c(C)c(C(=O)NCc2ccc(F)cc2)sc1=O | 5102 | x | -2.4 | -0.4 | -2.5
Cc1nc2ncnn2c(C)c1CCC(=O)NCCC1=CCCCC1 | 20756* | 11.4 | -2.5 | -0.7 | -1.5
CCOc1ccccc1NC(=O)Cn1c(=O)oc2ccccc21 | 3298 | 3.1 | -2.2 | -1.0 | -0.8
O=C(CS(=O)c1ccc(C(F)(F)F)cc1[N+](=O)[O-])Oc1ccc(Cl)cc1 (stereo not given) | 22500* | -4.3 | 0.3 | -0.7 | -7.3
COc1ccc(-n2c(O)c(/C=N/NS(=O)(=O)c3cc(C)ccc3C)c3ccccc3c2=O)cc1OC | 17279* | -11.0 | 0.3 | -4.6 | -1.6
COc1ccc(S(=O)(=O)NCc2cccnc2)cc1OC | 3965 | 8.1 | -6.4 | 1.5 | -0.6
O=c1c2ccccc2nc(SCc2nnc(-c3ccccc3)o2)n1-c1ccccc1 | 11365 | 4.8 | -6.9 | -1.0 | -5.1
CCNc1nc(NCC)n2c(SCC(=O)Nc3ccc(C)cc3Br)nnc2n1 | 3498 | 2.2 | 4.9 | -0.2 | -6.3
Cn1nc2c3ccccc3n(Cc3ccccc3)c2nc1=S | 5484 | -6.7 | 3.1 | -0.7 | -5.6
COc1ccc(C(CNC(=O)C(C)(C)Oc2ccc(Cl)cc2)N2CCOCC2)cc1 (stereo not given) | x | 6.5 | x | x | x
O=C(CN(Cc1ccccc1)S(=O)(=O)c1ccc2c(c1)OCCO2)Nc1ccc2c(c1)OCCO2 | 4248 | -21.8 | -5.3 | -0.4 | -6.8
CC(=O)Nc1ccc(NC(=O)CSc2nnc(-c3cccnc3)o2)cc1 | u | 7.2 | -11.7 | -1.1 | u
CC12CN3CC(C)(CN(C1)C3c1ccc(Br)cc1)C2 (stereo not given) | 22475* | -1.0 | 2.5 | 1.0 | 0.1
CC1CC(=O)N(CC(=O)NCc2ccc3c(c2)OCO3)c2ccccc2S1 (stereo not given) | 10183 | 4.1 | 8.7 | 1.1 | -0.9
CCOc1ccc(N/C=C/C(=O)c2ccc3ccccc3c2)c([N+](=O)[O-])c1 | 16459* | 10.8 | -0.1 | 0.2 | -1.5
Cc1c(NC(=O)c2n[nH]c(=O)c3ccccc23)c(=O)n(-c2ccccc2)n1C | 21768* | 7.7 | 4.0 | 3.1 | -4.1
CCSc1nnc(NC(=O)c2csc3c2CCCC3)s1 | 22354* | -11.4 | 1.1 | 0.2 | -1.1
Cc1ccc(OCc2ccc(C(=O)Nc3c(C)nn(Cc4c(F)c(F)c(F)c(F)c4F)c3C)o2)c([N+](=O)[O-])c1 | 23883* | 0.8 | -2.0 | -0.3 | -0.6
CC(C)CC1NC(=O)c2cc3ccccc3cc2-n2c1nc1ccc(Cl)cc1c2=O (stereo not given) | 3826 | -10.0 | -4.9 | -0.7 | -7.6
COc1ccc(NC(=O)CN(C)S(=O)(=O)c2ccc(Cl)cc2)c([N+](=O)[O-])c1 | 11852 | 14.4 | -4.2 | -0.4 | -6.7
N#Cc1c(N)c(C(=O)c2ccccc2)n2c1CCC2 | 23949* | 8.7 | -5.3 | -2.9 | -1.3
Cc1ccc(/C=N/NC(=O)Cn2cncn2)cc1 | 4955 | -3.3 | -14.4 | -1.3 | -3.9
O=C(c1ccccc1F)N1CCN(C(=O)C2CC2)CC1 | 5537 | 4.9 | -1.1 | 0.3 | -5.9
SMILES | Autofluor counter | MazF activator | BoNT-F LC inh | BoNT-A LC inh2 | Anthrax LF inh2
Cc1nnc(SCCOC(N)=O)n1C | 20927* | 2.6 | 7.9 | 8.9 | 1.3
CC(O)(CS(=O)(=O)c1ccccc1)C(=O)Nc1cccc(C(F)(F)F)c1 (stereo not given) | 21019* | 5.1 | 0.3 | -0.7 | 0.3
COc1cccc(NC(=O)c2cc(-c3cccnc3)nc3c(Cl)cccc23)c1 | 15951 | 1.5 | 1.2 | 1.5 | -1.7
COC(=O)c1cc(CSc2nc3ccccc3c(=O)n2C)oc1C | 6708 | -1.4 | 1.0 | -1.6 | 2.5
COc1ccc(S(=O)(=O)Nc2cccc(S(=O)(=O)N3CCCC3)c2)cc1OC | 4299 | 3.7 | 9.4 | 6.2 | 0.9
Cc1ccc(C(=O)COc2nc(C)cc(C)c2C#N)cc1 | 22443* | -4.6 | -2.6 | -1.1 | -0.2
O=C(CN(Cc1cccs1)C(=O)CNS(=O)(=O)c1ccc(Cl)cc1)NCc1ccco1 | 21887* | -5.8 | 1.4 | u | -1.6
CCOc1ccccc1CN1CCN(Cc2ccon2)CC1CCO (stereo not given) | 4923 | 2.0 | 3.3 | -1.9 | -5.6
COc1ccc(-c2nnn(Cc3ccccc3)n2)cc1OC | 3933 | 4.0 | u | 0.2 | 2.7
Oc1ccc2ccccc2c1/C=N/n1cnnc1 | 22040* | 2.5 | 1.8 | 2.4 | -1.5
O=C(NCCO)c1cccc(Nc2nc(-c3ccccc3)c3cc(Cl)ccc3n2)c1 | 20185* | -10.9 | -3.8 | 0.7 | 5.7
COc1ccc(S(=O)(=O)N2CCCCCC2)cc1C(=O)NCc1ccc(C)cc1 | x | -9.3 | x | x | x
Clc1ccc(-n2c(SC/C=C/c3ccccc3)nnc2-c2cccnc2)cc1 | 9553 | -5.6 | 9.9 | 1.2 | -1.4
Cc1cc(C=C2C(=O)c3ccccc3C2=O)c(C)n1-c1ccccc1 | 9467 | 156.1* | -9.8 | 6.0 | 1.2
COC(=O)C1=C(C)N(CCc2ccc(OC)cc2)C(=O)C1 | 2063 | 14.3 | -4.5 | -0.1 | -0.6
c1ccc(Cc2nnc3sc(-c4cccnc4)nn23)cc1 | 16689* | 0.6 | -4.7 | -1.4 | -5.8
COc1cc(C2N3CC4(C)CN2CC(C)(C3)C4)ccc1O (stereo not given) | 3867 | -2.2 | -1.4 | 1.3 | 1.3
O=C(CN1C(=O)COc2ccccc21)N(Cc1cccnc1)Cc1cccc(F)c1 | 16903* | -7.1 | -3.7 | u | -0.3
CCOC(=O)C1CCCN(C(=O)CCc2nc3sc4c(c3c(=O)[nH]2)CCCC4)C1 (stereo not given) | 3425 | -12.4 | -2.9 | -0.1 | -0.3
O=C(Cc1nc(=O)c2ccccc2s1)Nc1ccccc1 | 16611* | 34.2 | 10.7 | 9.7 | -11.3
O=C(CCCc1nc(-c2ccccc2)no1)NCc1cccnc1 | 24495* | 1.4 | -8.3 | u | -0.1
O=C(Cc1cccs1)NCCS(=O)(=O)N1CCN(c2ccccc2)CC1 | 3950 | -12.3 | -7.9 | 0.6 | -1.2
Cc1cc(NC(=O)c2c([N+](=O)[O-])cnn2C)no1 | 20559* | 38.5 | -0.5 | -1.3 | -0.2
O=C(Nc1cccn2ncnc12)c1ccccc1 | 21325* | 0.9 | 4.7 | 3.1 | -2.5
COc1cccc(NC(=O)Cn2c(=O)oc3ccccc32)c1 | 23609* | -0.1 | -2.5 | -1.2 | -1.5
CN1CCN(C(=O)c2ccc3c(=O)n(Cc4ccc(Cl)cc4)c(=S)[nH]c3c2)CC1 | 20632* | -4.1 | -1.9 | -1.3 | -2.5
CC(=NNC(=S)N1CC2CCC(CC2)C1)c1cnccn1 | 3454 | 5.9 | 59.4* | 40.5* | 54.3*
CCCCC(=O)Nc1ccc(C(=O)Nc2cccnc2)cc1 | 16977* | 3.8 | -5.0 | -2.1 | 1.6
COc1ccc(-c2csc(NC(=O)c3ccoc3C)n2)cc1 | 3209 | -0.3 | 1.1 | 0.0 | -1.5
